Assay outcomes (PubChem BioAssay)
Most compounds without a hit are left out; they make up all but 3.5% or so of the library.
MITF primary: human MITF inhibition, primary screen | AlphaScreen MITF homodimerization, bead proximity signal | inhibition, % at 2.6 µM | 0.91% of 650,000 active; in the data active = inhibition above about 50%;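 note: 0% = vehicle wells with protein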
FBW7 activator: activators of human E3 ligase FBW7; AlphaScreen FBW7–phospho-cyclin E peptide binding, activator screen; normalized activity (activation), % at 26.1 µM; 0.13% of 650,000 active; AID 1259310; in the data active = normalized activity above about 1.9%;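 note: purified mutant Fbw7 with reduced substrate affinity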
GPR151 ag: human GPR151 activation; 1% of 650,000 active; activation, % at 11.2 µM; Q8TDV0; PathHunter beta-arrestin GPR151 cells, luminescence; in the data active = activation above about 4.9%;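 note: 0% = median of compound wells and 100% = cells with positive control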
Target sequence (Q8TDV0 whole entry, looked up): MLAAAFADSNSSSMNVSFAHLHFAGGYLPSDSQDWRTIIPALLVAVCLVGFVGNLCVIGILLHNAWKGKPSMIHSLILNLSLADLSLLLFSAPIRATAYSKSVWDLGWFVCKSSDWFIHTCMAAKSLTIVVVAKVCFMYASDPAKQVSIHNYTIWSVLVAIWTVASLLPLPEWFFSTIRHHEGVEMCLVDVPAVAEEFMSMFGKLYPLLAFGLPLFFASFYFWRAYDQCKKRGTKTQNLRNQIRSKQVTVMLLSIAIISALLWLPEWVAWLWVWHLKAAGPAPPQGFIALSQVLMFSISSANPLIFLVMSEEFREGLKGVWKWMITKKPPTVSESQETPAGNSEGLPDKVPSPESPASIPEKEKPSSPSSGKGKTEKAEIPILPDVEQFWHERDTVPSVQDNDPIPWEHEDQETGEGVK
TEAD-YAP block: TEAD-YAP interaction inhibition. HEK-TIYL cells, TEAD-Gal4/YAP UAS-luciferase luminescence. inhibition, % at 9.12 µM. 1.4% of 640,000 active; in the data active = inhibition above about 32%;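 note: 0% = median of test compound wells and 100% = reference inhibitor wells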
Active calls of the source: *.

SMILES | MITF primary | FBW7 activator | GPR151 ag | TEAD-YAP block
COc1cccc(OCc2nc3ccc(-c4ccnc(N)n4)cc3[nH]2)c1 | 4 | 0 | 0 | 50*
CCc1ccccc1-n1c(=O)oc2ccc(Cl)cc2c1=O | 0 | 0 | 0 | 53*
CC1(C)Cc2nc3sc4c(SCC(=O)O)ncnc4c3cc2CO1 | 4 | 0 | -1 | 47*
Cc1cc(C)n(C(=C(/C(Cl)=C(/Cl)Br)[N+](=O)[O-])n2nc(C)cc2C)n1 | 14 | 0 | 0 | 42*
Cc1ccccc1Nc1nc(Cl)nc(Nc2ccccc2C)n1 | 5 | 0 | 1 | 45*
c1ccc(-c2nnc(-c3ccccc3)o2)cc1 | 2 | 0 | -7 | -34
Cc1ccc(OCC(=O)NNC(=O)COc2ccccc2C)cc1 | 0 | 0 | 2 | 8
O=C(O)c1ccc2c(c1)C1C=CCC1C(C(=O)O)N2 (stereo not given) | 25 | -1 | 0 | 5
Cc1ccc(NC2=CC(=O)CC(c3ccccc3)C2)cc1 (stereo not given) | 15 | 0 | -1 | 43*
COC(=O)c1c(C)oc2ccc(N(C(=O)c3ccncc3)S(=O)(=O)c3ccc(Cl)cc3)cc12 | 12 | 0 | 2 | 4
CCOC(=O)c1ccc(NC(=O)c2ccc(Br)c(S(=O)(=O)N3CCCCC3)c2)cc1 | -6 | 0 | 1 | 49*
Cc1cnc(NCc2ccc3c(c2)OCO3)nc1Nc1ccc(N2CCOCC2)cc1 | 16 | 0 | -1 | 42*
N#Cc1ccc(OCC(=O)NCc2ccc(Cl)cc2)cc1 | 5 | 0 | 2 | 6
COc1ccccc1CNc1ccc(C(=O)Nc2ccc(C)cc2C)cc1[N+](=O)[O-] | 7 | 1 | 2 | 57*
Cc1ccc2nc(-c3ccc4ccccc4c3)cn2c1 | 2 | 0 | -6 | 94*
COC(=O)C1=CN(c2ccc(C(=O)OC)cc2)C=C(C(=O)OC)C1c1ccc(Cl)cc1 | 9 | 0 | -1 | 4
CCOC(=O)C1=C(C)NC2=C(C(=O)CC(c3cccs3)C2)C1c1ccc(F)cc1 (stereo not given) | -3 | 0 | 2 | 70*
O=C(OCc1cc(=O)oc2cc(O)c(O)cc12)c1cc(Cl)ccc1[N+](=O)[O-] | 64* | 0 | 1 | 6
COc1ccc(C(=O)Nc2cc(C)ccc2O)c(OC)c1 | 6 | 0 | 1 | -52
Cc1cccc(NC(=O)C(=O)NCCO)c1C | 8 | 0 | -1 | 4
CC(C)CC(=O)NS(=O)(=O)c1ccc(NC(=O)c2ccc(Cl)cc2)cc1 | 14 | 0 | 2 | 1
Cc1oc2c(c1C(=O)N1CCN(C)CC1)C(=O)c1ccccc1C2=O | 20 | 0 | -1 | 48*
COc1ccc(C(=O)CSc2nc3scc(-c4ccccc4)c3c(=O)n2-c2ccccc2)cc1OC | 23 | 1.9* | 0 | -4
CCC(CO)Nc1ccc2ncc(-c3ccccc3F)n2n1 (stereo not given) | 2 | 1 | -1 | 42*
CCn1c2ccccc2c2cc(CN3CCN(S(=O)(=O)c4ccc(OC)cc4)CC3)ccc21 | -15 | 0 | -1 | 6
SMILES | MITF primary | FBW7 activator | GPR151 ag | TEAD-YAP block
COC(=O)C1=CN(CC2CCCO2)C=C(C(=O)OC)C1c1cccc(O)c1 (stereo not given) | 11 | 0 | 0 | 3
Cc1csc(-c2cnn3c(N4CCN(C)CC4)ccnc23)c1 | -13 | 0 | -1 | 32*
N#Cc1ccc(-c2cnc3ccc(NCCc4ccccn4)nn23)cc1 | 13 | 2 | -1 | 63*
CCCN(CCC)CCCNC(=O)c1nn(-c2ccc(OC)cc2)c(=O)c2ccccc12 | 15 | 0 | -2 | 2
COc1ccc(CN2CCN(Cc3ccc(F)cc3)CC2)cc1OC | 26 | 0 | 1 | -3
O=c1oc2cc(Br)c(O)c(Br)c2s1 | 59* | -1 | 0 | -4
COC(=O)c1c(C(=O)c2ccc(F)cc2)[nH]c2ccccc12 | 0 | 0 | 0 | 50*
O=C(N/N=C/c1ccccc1O)c1n[nH]c2c1CCCC2 | 4 | -2 | -3 | 33*
N#CC1=C(N)Oc2ccc3ccccc3c2C1c1cccc(F)c1 (stereo not given) | 1 | 0 | -2 | 56*
Cc1n[nH]c(=O)nc1N/N=C/c1ccccc1Cl | -1 | 0 | -7 | -3
O=C(NCC(c1ccco1)S(=O)(=O)c1cccs1)c1ccc2c(c1)OCO2 (stereo not given) | 11 | 0 | 0 | -20
Cc1c(C2=N/C(=C/c3ccccc3F)C(=O)O2)cccc1[N+](=O)[O-] | 1 | 0 | 0 | -8
COc1ccc2c(c1)CC(C(=O)Nc1ccc(-c3cn[nH]c3C)cc1OCCN1CCCC1)CO2 (stereo not given) | -5 | 0 | 0 | -3
COC(=O)c1cc(NC(=O)c2cc(-c3ccc(C)o3)nc3ccccc23)cc(C(=O)OC)c1 | 9 | 0 | 3 | 1
Nc1ccc(-c2nc3cc(N)cc(Cl)c3o2)cc1 | -6 | 0 | 0 | -37
O=C1NN(c2ccc(F)c(Cl)c2)C(=O)/C1=C\c1ccc(Br)cc1 | 19 | 1 | -1 | 7
Cc1ccnc(NC(=O)c2cc(C)ccc2[N+](=O)[O-])c1 | 10 | 0 | 2 | 10
Cc1ccccc1Oc1nc2c(C)cccn2c(=O)c1/C=C(\C#N)C(=O)NCC1CCCO1 (stereo not given) | 2 | 0 | -1 | 33*
COc1ccc(/C=N/NC(=O)c2cc(C)[nH]n2)c(OC)c1 | 21 | 2.3* | -2 | -13
COCCCN1C(=O)c2[nH]nc(-c3ccccc3O)c2C1c1cccc(Cl)c1 (stereo not given) | 9 | 0 | 1 | 36*
NC(=O)CSc1nnc(-c2ccncc2)n1-c1cccc(C(F)(F)F)c1 | -7 | 2.6* | -1 | -8
COc1cc(C(=O)Nc2ccc3c(c2)Nc2ccccc2CC3)cc(OC)c1OC | -1 | 0 | 0 | 62*
CCOc1ccccc1N1CCN(C(=O)c2cccnc2)CC1 | 11 | 0 | 0 | 0
COc1cccc(OCc2nc3cc(-c4cn[nH]c4C)ccc3c(=O)[nH]2)c1 | 26 | 0 | -1 | 56*
COc1cc(Cl)cc(/C=N/NC(=O)c2cccc(F)c2)c1O | 49 | -1 | 1 | 70*
SMILES | MITF primary | FBW7 activator | GPR151 ag | TEAD-YAP block
O=C1OC2(CCCCC2)OC(=O)C1=Cc1ccc(Br)o1 | 74* | 0 | -1 | -4
CC(=O)c1c(C)[nH]c(C(=O)OCC(=O)Nc2ccc(C)c(Cl)c2)c1C | 4 | 0 | 2 | 9
O=C(c1ccccc1)n1c(=O)oc2ccccc2c1=O | -1 | 0 | -6 | -12
COc1ccc(S(=O)(=O)CCC(=O)Nc2nc3ccc(C)cc3s2)cc1 | 16 | 0 | -1 | -1
Cc1ccn(S(=O)(=O)c2ccc(C)c(N3CCCC3=O)c2C)n1 | 11 | 2.0* | 1 | 8
COCCCNC(=O)CN(c1cc(Cl)ccc1C)S(C)(=O)=O | 7 | 0 | -1 | -6
Cc1nc(N)sc1-c1csc(Nc2cccc(C(F)(F)F)c2)n1 | 52* | 0 | 0 | -8
